Measurements from the supplement of paper PMC10849652.
Of roughly 7,900 targets only a part is listed; those with a hit were picked by preference. About 0.6% of all pairs of compound and target were hits. A number with no mark means an inactive call.

Experiments:
Assay in all cases: log2 fold change, soluble protein after heating vs DMSO (PISA); higher = thermal stabilisation; K562 cells, 10 uM, 30 min; active = over 0.2 and 3.5 SD of the protein, either way, in both replicates (recomputed)
[1] = compound: CC1=C(C=C(C=C1)NC(=O)C2=CC(=CC=C2)C(C)(C)C#N)NC3=CC4=C(C=C3)N=CN(C4=O)C
Method in brief: (§1)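 K562 cells at 2×10^6 cells/mL were treated for 30 min with 10 μM compound, and aliquots were heated for 3 min over 48°C-58°C before pooling. Extraction used PBS with 0.5% NP-40 at 4°C, and soluble protein was the supernatant after 21,000xg for 90 min, measured by TMTpro 16plex LC-MS/MS with channel sums equalised. Thermal stability values, relative to control samples and from duplicates, are log2 fold changes.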

[2] = compound: CC1=C(C=C(C=C1)NC(=O)C2=CC(=CC=C2)N(C)C)NC(=O)C3=CC=C(C=C3)O
Method in brief: as §1

[3] = compound: CC1=CC=C(C=C1)SC2=C3C=C(SC3=CN=C2)C(=O)N
Method in brief: as §1

[4] = compound: CC1=NC(=CC=C1)C2=C(N=C(N2)C(C)(C)C)C3=CC4=NC=CN=C4C=C3
Method in brief: as §1

[5] = compound: CCCCN(Cc1ccc(C(=O)NO)cc1)C(=O)Nc1ccccc1 [Nexturastat A]
Method in brief: as §1

[6] = compound: CCCS(=O)(=O)Nc1ccc(F)c(C(=O)c2c[nH]c3ncc(-c4ccc(Cl)cc4)cc23)c1F [vemurafenib]
Method in brief: as §1

[7] = compound: CCCS(=O)(=O)Nc1ccc(F)c(C(=O)c2c[nH]c3ncc(Cl)cc23)c1F
Method in brief: as §1

[8] = compound: CCCc1cc(C)[nH]c(=O)c1CNC(=O)c1cc(-c2ccnc(N3CCN(C)CC3)c2)cc2c1cnn2C(C)C
Method in brief: as §1

[9] = compound: CCN(CC)Cc1ccc2cc(COC(=O)Nc3ccc(C(=O)NO)cc3)ccc2c1 [givinostat]
Method in brief: as §1

[10] = compound: CCN(CCCOc1ccc2c(Nc3cc(CC(=O)Nc4cccc(F)c4)[nH]n3)ncnc2c1)CCOP(=O)(O)O [barasertib]
Method in brief: as §1

UniProt Q13409, sequence (Q13409 whole entry, looked up): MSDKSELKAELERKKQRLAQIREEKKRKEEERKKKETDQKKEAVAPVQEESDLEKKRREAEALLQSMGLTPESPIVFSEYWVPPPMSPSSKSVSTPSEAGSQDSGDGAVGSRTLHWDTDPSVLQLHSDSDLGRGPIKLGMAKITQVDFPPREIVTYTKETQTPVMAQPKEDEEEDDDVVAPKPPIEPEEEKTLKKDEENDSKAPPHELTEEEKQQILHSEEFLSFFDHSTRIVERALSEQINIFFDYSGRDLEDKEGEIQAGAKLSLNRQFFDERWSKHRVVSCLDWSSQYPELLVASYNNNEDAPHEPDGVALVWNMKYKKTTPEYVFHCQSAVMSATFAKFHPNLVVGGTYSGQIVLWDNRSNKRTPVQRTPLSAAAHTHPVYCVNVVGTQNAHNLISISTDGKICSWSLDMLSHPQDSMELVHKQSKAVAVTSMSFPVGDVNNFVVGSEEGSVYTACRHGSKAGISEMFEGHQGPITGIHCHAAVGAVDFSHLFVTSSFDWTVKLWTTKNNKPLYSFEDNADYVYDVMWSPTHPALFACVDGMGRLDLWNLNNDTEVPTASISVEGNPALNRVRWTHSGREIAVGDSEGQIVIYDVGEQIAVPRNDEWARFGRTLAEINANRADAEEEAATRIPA
UniProt P50570, sequence (P50570 whole entry, looked up): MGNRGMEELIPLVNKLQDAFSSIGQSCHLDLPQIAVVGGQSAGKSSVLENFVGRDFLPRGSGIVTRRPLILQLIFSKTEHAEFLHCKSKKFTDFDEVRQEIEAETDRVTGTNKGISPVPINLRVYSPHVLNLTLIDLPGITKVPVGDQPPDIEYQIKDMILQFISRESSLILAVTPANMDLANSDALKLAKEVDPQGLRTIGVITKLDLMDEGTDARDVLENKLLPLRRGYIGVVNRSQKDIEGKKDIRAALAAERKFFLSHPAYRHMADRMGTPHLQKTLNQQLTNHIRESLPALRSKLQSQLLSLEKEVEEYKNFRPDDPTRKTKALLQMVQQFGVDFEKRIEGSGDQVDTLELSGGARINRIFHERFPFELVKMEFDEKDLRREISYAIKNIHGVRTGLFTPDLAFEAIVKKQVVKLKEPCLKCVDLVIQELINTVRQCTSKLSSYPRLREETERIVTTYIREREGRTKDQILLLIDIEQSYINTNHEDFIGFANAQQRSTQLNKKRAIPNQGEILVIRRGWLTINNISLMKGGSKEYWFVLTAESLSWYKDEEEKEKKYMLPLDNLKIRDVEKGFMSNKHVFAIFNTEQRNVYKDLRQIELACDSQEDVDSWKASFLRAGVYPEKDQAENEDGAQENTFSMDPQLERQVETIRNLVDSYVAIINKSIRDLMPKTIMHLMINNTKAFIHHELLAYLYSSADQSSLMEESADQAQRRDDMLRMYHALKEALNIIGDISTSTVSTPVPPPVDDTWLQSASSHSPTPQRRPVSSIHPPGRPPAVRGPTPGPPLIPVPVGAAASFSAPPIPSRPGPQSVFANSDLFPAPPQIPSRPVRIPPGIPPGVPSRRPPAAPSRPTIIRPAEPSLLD
UniProt Q6UX07, sequence (Q6UX07 whole entry, looked up): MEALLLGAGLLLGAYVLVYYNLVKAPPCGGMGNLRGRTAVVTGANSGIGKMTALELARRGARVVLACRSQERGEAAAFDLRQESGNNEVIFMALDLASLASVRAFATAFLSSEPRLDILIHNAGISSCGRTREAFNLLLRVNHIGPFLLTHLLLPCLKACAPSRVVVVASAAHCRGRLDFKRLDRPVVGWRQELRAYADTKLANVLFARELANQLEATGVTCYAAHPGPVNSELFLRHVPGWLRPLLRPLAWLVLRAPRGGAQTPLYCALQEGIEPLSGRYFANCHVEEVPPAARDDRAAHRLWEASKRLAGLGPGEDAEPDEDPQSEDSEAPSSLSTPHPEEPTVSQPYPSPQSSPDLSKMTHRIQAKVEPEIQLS
UniProt P18146, sequence (P18146 whole entry, looked up): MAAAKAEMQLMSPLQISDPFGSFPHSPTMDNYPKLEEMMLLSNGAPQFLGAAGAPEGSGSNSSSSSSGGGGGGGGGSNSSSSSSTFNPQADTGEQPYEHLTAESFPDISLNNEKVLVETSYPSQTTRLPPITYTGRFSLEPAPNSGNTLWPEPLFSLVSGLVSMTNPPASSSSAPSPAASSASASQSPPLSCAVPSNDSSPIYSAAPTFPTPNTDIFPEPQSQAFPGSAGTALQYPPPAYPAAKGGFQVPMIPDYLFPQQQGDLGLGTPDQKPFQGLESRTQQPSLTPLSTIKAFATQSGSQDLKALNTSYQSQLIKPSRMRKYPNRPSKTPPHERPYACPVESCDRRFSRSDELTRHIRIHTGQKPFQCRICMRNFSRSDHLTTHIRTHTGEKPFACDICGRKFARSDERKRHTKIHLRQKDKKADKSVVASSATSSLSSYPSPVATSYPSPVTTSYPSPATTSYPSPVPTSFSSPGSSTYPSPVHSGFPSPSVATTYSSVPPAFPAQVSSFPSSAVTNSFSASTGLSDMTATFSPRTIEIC
UniProt Q9P2D6, sequence (Q9P2D6 whole entry, looked up): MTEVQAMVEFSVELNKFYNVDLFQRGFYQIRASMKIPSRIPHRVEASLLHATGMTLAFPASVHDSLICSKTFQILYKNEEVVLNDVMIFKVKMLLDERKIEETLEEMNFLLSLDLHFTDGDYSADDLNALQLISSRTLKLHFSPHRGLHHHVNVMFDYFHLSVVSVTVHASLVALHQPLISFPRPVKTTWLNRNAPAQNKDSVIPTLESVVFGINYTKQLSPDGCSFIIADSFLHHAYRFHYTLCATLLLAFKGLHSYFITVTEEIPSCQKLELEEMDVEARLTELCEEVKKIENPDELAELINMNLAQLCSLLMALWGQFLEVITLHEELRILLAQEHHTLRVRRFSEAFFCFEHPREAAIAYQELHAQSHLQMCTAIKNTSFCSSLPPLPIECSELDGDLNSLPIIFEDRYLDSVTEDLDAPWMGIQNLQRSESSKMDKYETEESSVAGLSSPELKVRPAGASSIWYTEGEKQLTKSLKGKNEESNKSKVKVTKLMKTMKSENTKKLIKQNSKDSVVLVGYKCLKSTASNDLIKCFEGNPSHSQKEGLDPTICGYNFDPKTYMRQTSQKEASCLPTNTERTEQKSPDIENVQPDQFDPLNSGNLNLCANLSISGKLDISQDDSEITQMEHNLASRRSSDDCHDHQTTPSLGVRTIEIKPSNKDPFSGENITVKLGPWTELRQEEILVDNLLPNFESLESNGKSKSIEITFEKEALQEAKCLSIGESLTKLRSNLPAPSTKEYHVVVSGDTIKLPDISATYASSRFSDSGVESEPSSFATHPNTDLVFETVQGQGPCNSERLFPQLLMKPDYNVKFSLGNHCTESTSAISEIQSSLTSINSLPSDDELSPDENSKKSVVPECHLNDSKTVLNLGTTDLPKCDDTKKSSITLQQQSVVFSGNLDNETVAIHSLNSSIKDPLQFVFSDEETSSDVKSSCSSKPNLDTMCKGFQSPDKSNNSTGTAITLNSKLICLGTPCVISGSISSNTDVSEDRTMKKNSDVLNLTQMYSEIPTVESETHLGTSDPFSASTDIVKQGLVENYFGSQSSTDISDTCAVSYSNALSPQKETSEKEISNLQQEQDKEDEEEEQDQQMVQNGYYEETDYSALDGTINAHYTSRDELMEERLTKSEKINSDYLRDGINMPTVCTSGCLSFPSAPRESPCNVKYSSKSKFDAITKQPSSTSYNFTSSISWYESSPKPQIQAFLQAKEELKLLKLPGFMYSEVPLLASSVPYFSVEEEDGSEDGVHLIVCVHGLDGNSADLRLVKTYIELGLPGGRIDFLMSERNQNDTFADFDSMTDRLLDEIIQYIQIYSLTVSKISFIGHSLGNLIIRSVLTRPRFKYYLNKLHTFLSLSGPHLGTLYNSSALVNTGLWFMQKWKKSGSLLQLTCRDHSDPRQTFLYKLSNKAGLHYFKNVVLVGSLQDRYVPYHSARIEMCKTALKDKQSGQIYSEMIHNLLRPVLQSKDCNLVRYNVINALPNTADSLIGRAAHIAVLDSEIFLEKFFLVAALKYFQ
UniProt Q01780, sequence (Q01780 whole entry, looked up): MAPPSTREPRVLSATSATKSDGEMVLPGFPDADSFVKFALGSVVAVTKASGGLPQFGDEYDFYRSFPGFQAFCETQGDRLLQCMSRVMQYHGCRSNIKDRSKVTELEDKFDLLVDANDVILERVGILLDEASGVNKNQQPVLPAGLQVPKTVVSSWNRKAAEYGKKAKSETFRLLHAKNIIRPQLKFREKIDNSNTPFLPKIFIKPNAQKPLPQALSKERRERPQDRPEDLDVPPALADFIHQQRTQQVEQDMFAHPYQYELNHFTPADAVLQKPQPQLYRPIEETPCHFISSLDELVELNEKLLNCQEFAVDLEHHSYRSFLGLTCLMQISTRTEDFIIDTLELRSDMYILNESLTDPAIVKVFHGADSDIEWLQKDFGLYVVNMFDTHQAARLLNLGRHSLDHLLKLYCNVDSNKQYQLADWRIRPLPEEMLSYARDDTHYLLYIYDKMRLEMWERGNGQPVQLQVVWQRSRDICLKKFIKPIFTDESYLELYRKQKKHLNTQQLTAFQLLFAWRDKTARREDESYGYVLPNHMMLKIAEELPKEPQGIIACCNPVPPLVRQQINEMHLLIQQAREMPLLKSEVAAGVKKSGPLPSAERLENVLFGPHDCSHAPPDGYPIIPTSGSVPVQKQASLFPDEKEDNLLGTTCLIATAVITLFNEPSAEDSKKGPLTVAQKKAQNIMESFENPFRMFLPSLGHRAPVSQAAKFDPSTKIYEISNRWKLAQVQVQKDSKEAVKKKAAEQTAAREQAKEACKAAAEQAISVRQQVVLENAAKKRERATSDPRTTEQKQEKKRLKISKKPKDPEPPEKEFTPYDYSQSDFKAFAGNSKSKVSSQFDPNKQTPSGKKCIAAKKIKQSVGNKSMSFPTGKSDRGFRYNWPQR
UniProt Q8NBI2, sequence (Q8NBI2 whole entry, looked up): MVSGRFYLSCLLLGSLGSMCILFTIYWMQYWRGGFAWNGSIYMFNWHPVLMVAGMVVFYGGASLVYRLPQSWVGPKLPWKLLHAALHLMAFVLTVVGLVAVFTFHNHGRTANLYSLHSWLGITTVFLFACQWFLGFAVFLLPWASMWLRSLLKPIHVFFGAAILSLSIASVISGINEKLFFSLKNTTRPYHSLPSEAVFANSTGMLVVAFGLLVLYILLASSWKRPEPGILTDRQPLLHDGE

| Target | log2 fold change [1] | log2 fold change [2] | log2 fold change [3] | log2 fold change [4] | log2 fold change [5] | log2 fold change [6] | log2 fold change [7] | log2 fold change [8] | log2 fold change [9] | log2 fold change [10] |
| --- | --- | --- | --- | --- | --- | --- | --- | --- | --- | --- |
| DNAJC1 (UniProt Q96KC8) | 0.027 | 0 | 0.014 | 0.049 | -0.079 | -0.007 | 0.037 | -0.13 | -0.013 | 0.047 |
| DDX27 (UniProt Q96GQ7) | -0.026 | -0.057 |  | -0.293 | 0.249 | -0.25 |  | -0.142 | 0.081 |  |
| EEA1 (UniProt Q15075) | -0.027 | 0.009 | 0.009 | 0.011 | -0.035 | -0.024 | 0.003 | -0.036 | -0.01 | 0.009 |
| ELMO1 (UniProt Q92556) | -0.075 | -0.005 |  | -0.074 | -0.101 | -0.172 |  | 0.218 | -0.043 | -0.105 |
| DNAH11 (UniProt Q96DT5) | -0.109 | 0.064 | -0.13 | 0.044 | -0.007 | 0.199 | -0.15 | 0.17 | 0.111 | -0.051 |
| ECPAS (UniProt Q5VYK3) | 0.008 | -0.06 | 0.016 | 0.02 | 0.049 | 0.084 | 0.059 | 0.051 | 0.118 | 0.037 |
| FADS3 (UniProt Q9Y5Q0) | 0.031 | -0.002 | -0.012 | 0.031 | -0.096 | 0.01 | 0.026 | -0.069 | -0.108 | 0.042 |
| DNM2 isoform 4 (UniProt P50570) | 0.062 | -0.001 |  | 0.23 | 0.089 |  |  | -0.032 | 0.159 | 0.013 |
| ETNK1 (UniProt Q9HBU6) | 0.241 | -0.054 | 0.022 | 0.02 | -0.177 | 0.006 | 0.172 | -0.076 | 0.042 | 0.005 |
| DYNC1I2 isoform 2 (UniProt Q13409) | 0.006 | -0.054 | -0.179 | 0.061 | 0.047 |  | 0.018 | 0.271 | 0.044 | 0.015 |
| DBT (UniProt P11182) | 0.001 | -0.017 | 0.01 | -0.015 | 0.024 | -0.011 | 0.015 | -0.042 | 0.005 | -0.033 |
| CYB561A3 isoform 2 (UniProt Q8NBI2) | 0.051 | 0.025 | -0.074 | 0.02 |  |  | 0.059 | -0.086 | 0.033 | -0.057 |
| ELOVL5 isoform 2 (UniProt Q9NYP7) | 0.079 | 0.02 | 0.002 |  | -0.05 | 0.065 | 0.03 | -0.241 | -0.008 | 0.035 |
| EXOSC10 (UniProt Q01780) | -0.537 | 0.061 | -0.07 | -0.123 | 0.762 (active) | -0.221 | -0.18 | -0.168 | 0.147 | 0.036 |
| DAXX (UniProt Q9UER7) | 0.019 | -0.02 | 0.031 | -0.165 |  | -0.058 | 0.031 |  | 0.352 | -0.025 |
| F5 (UniProt P12259) | 0.056 | 0.036 | -0.027 | 0.011 | -0.04 | 0.066 | -0.016 | -0.036 | -0.01 | 0.034 |

| Target | log2 fold change [1] | log2 fold change [2] | log2 fold change [3] | log2 fold change [4] | log2 fold change [5] | log2 fold change [6] | log2 fold change [7] | log2 fold change [8] | log2 fold change [9] | log2 fold change [10] |
| --- | --- | --- | --- | --- | --- | --- | --- | --- | --- | --- |
| ERLIN1 (UniProt O75477) | 0.011 | -0.018 | 0.028 | -0.01 | 0.031 | -0.02 | 0.014 | 0.065 | 0.014 | 0.028 |
| DDOST (UniProt P39656) | 0.03 | -0.013 | -0.031 | 0.016 | -0.01 | 0.003 | -0.006 | -0.001 | 0.006 | 0.008 |
| DHRS7B (UniProt Q6IAN0) | -0.008 | -0.066 | -0.049 | -0.001 | 0.003 | 0.066 | 0.06 | 0.04 | -0.029 | -0.004 |
| DSN1 (UniProt Q9H410) | -0.02 | -0.096 | -0.003 | 0.021 | 0.051 | 0.133 | 0.022 | 0.004 | 0.053 | 0.075 |
| EGLN1 (UniProt Q9GZT9) | -0.14 | 0.009 | -0.013 | 0.048 | -0.096 | -0.007 | 0.006 | 0.017 | -0.191 | 0.066 |
| EDC3 (UniProt Q96F86) | -0.046 | 0.085 | 0.021 | 0.037 | 0.088 | 0.046 | 0.008 | 0.1 | 0.049 | 0.055 |
| EGR1 (UniProt P18146) | -0.128 | -0.024 | -0.404 |  | 0.53 | 0.305 | -0.13 | -0.027 | -0.06 | -0.048 |
| EXOC5 (UniProt O00471) | 0.006 | -0.022 | -0.007 | 0.056 | 0.017 | 0.046 | 0.08 | -0.028 | 0.118 | 0.031 |
| DENND10 (UniProt Q8TCE6) | 0.022 | 0.036 | 0.029 |  | -0.119 | -0.023 | 0.01 | -0.023 | 0.131 | 0.036 |
| DOCK8 (UniProt Q8NF50) | -0.094 | -0.051 |  | -0.086 | 0.468 | 0.134 |  | 0.093 | 0.245 | 0.055 |
| FADS1, A0A0A0MR51 | 0.09 | -0.019 | 0.008 | 0.069 | -0.006 | -0.002 | 0.021 | -0.034 | -0.274 (active) | 0.031 |
| EXOC8 (UniProt Q8IYI6) | 0.035 | -0.085 | 0.037 | 0.016 | -0.087 | 0.048 | 0.01 | -0.091 | 0.028 | 0.048 |
| CTSC (UniProt P53634) | -0.113 | 0.001 | 0.059 | -0.003 | -0.009 | 0.035 | 0.01 | 0.03 | 0.017 | 0.023 |
| ELF1 (UniProt P32519) | 0.056 | -0.05 | 0 | 0.033 | -0.051 |  | 0.091 |  | 0.152 |  |
| DHRS13 (UniProt Q6UX07) | -0.106 | 0.027 |  | -0.055 |  | -0.062 |  | 0.084 | 0.249 |  |
| FAM135A (UniProt Q9P2D6) | -0.178 |  |  |  | 0.5 (active) | -0.042 |  |  | 0.131 |  |
